# ATG4B inh: blocks human ATG4B protease cleavage of LC3 substrate; inhibition, % at 8.33 µM; Q9Y4P1; ATG4B cleavage of LC3-PLA2, NBD-HPC fluorescence, 1 h; AID 504462; 0.51% of 340,000 active; in the data active = inhibition above about 40%
# PP1 inh: blocks human PP1-alpha phosphatase, a PP5 counter-screen; inhibition, % at 6.7 µM; P62136; 0.9% of 320,000 active; purified PP1alpha, OMFP fluorescence;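 active = inhibition above the mean inhibition of all tested compounds plus 3 SD, computed separately for each screening campaign, cut at about 15% in these data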
# Cardio protect: myocardial damage modulation in H9c2 cells; H9c2 cardiomyocytes, H2O2 injury protection, ATPLite, 2 h; protection from H2O2 cell death, % at 20 µM; 0.63% of 360,000 active; AID 588492;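 active = compounds giving at least 50% protection of heart cells from peroxide-induced death in the single-dose screen, raw or plate-pattern-corrected value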;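 note: 0% = DMSO wells with peroxide and 100% = DMSO wells without peroxide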
# PP5 primary: PP5 (human) phosphatase inhibition. 0.18% of 320,000 active. AID 1987. P53041. inhibition, % at 6.7 µM. purified PP5c, OMFP substrate fluorescence;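 active = inhibition above the campaign's mean inhibition across all tested compounds plus 3 SD, cut at about 9.5% in these data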;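 note: 0% = DMSO only and 100% = 100 µM cantharidin control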
# Target sequence (P53041 whole entry, looked up): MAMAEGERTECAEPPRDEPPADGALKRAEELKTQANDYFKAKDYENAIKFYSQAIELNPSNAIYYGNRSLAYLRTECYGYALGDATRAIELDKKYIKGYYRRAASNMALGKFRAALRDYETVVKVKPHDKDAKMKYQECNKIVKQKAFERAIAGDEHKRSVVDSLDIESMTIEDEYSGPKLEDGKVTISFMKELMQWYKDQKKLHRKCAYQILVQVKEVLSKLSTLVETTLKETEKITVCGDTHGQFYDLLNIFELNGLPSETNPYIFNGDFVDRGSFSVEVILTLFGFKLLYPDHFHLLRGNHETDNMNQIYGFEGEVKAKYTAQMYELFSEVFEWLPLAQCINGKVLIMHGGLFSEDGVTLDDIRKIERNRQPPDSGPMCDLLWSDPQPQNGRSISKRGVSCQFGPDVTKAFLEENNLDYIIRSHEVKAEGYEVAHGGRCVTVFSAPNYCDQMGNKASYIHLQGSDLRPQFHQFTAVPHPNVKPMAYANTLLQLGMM
# An asterisk follows results filed as active; . = no result shown. Hits are enriched below; roughly 1.9% of the tested compounds scored in any of these assays.
SMILES,ATG4B inh,PP1 inh,Cardio protect,PP5 primary
Cc1ccc2c(c1)C(c1ccc(F)cc1)N(C(=O)c1ccccc1Br)CC(=O)N2 (centres undefined),1.7,3.5,5.9,-0.1
Nc1nonc1-n1nnc(C(=O)N/N=C/c2cc(Br)ccc2O)c1CNc1ccccc1,2.6,17.0*,45.7,2.5
O=C(COC(=O)c1cc(-c2cccnc2)nc2ccccc12)Nc1ccc(F)cc1F,-14.0,3.6,71.4*,3.0
CCN(CC)S(=O)(=O)c1cc(NC(=O)c2cccc(N3C(=O)CCC3=O)c2)ccc1Cl,-4.9,-7.2,1.7,-1.4
COc1cc(/C=N/NC(=O)c2cccnc2)ccc1OS(=O)(=O)c1cc(C)ccc1C,-21.6,-2.4,62.3*,3.0
Cc1ccc2nc(NC(=O)COC(=O)CSc3nc(C)cc(C)n3)sc2c1,-11.0,-1.6,-5.8,-0.4
CCN(CC)c1ccc(S(=O)(=O)Nc2cc(Cl)ccc2Cl)cc1NC(=S)NC(=O)C1CCCC1,35.0,15.3*,-13.6,1.8
CC(C)(C)c1nnc(N/N=C/c2cc(Br)ccc2O)n(N)c1=O,18.2,11.4,76.2*,2.5
Cc1noc(C)c1NC(=O)N(C)C[C@H]1Oc2c(NC(=O)C3CCCCC3)cccc2C(=O)N([C@H](C)CO)C[C@@H]1C,1.8,.,14.6,.
COc1ccc(N2CC(C(=O)NCc3n[nH]c(=O)c4ccccc34)CC2=O)cc1 (centres undefined),5.7,.,64.7*,.
CCOC(=O)c1cnc(Nc2nc3ccccc3o2)nc1CN1CCN(C)CC1,-10.4,.,59.9*,.
S=C(c1cn(CCOc2cccc3ccccc23)c2ccccc12)N1CCCC1,-11.0,23.7*,-18.3,1.7
CCc1ccc(C(=O)C(C)OC(=O)Cn2[nH]c(=O)c3ccccc3c2=O)cc1 (centres undefined),2.6,4.7,44.3,-0.4
O=C1CN(Cc2cc(=O)oc3cc4c(cc23)CCC4)CCN1,3.2,-1.7,0.8,0.3
CCOC(=O)Cc1cc(=O)n2[nH]c(C)c(-c3ccccc3)c2n1,0.7,15.3*,7.0,0.8
COc1ccc(NC(=O)CN(C)C(=O)c2ccc3c(c2)OCCO3)cc1,0.6,-2.0,4.4,0.2
Cc1ccc2c(c1)nc1c3ccccc3nc(-c3ccccc3N)n21,.,.,58.4*,.
Oc1c(Br)cc(Br)cc1/C=N/NC(=S)N[C@H]1CC2C=CC1C2 (some centres undefined),17.3,16.6*,34.3,3.3
CN(C)C(=O)/C=C\c1cn(-c2ccccc2)nc1-c1ccc2c(c1)OCCO2,-17.0,0.9,51.7*,4.1
C#CCOCCOCCOCCNc1nc(N2CCN(C(=O)CCCCCCCCCCNC(=O)[C@H](CCCCN)n3cc(CCO)nn3)CC2)nc(N2CCN(C(=O)CCCCCCCCCCNC(=O)[C@H](CCCCN)n3cc(CCCC(=O)O)nn3)CC2)n1,-9.6,0.4,-4.2,1.4
CCN(C1CCCCC1)S(=O)(=O)c1ccc(OC)c(C)c1,2.9,4.0,-15.5,5.7
C#CCOCCOCCOCCNc1nc(N2CCN(C(=O)[C@H](CCCCN)n3cc([C@@H](N)CC(C)C)nn3)CC2)nc(N2CCN(C(=O)[C@H](Cc3cc4ccccc4[nH]3)n3cc([C@@H](N)Cc4ccc(O)cc4)nn3)CC2)n1,-4.4,17.0*,-2.6,3.8
Cc1cccc2cc(CN(Cc3ccco3)C(c3nnnn3CCc3ccccc3)C(C)C)c(=O)[nH]c12 (centres undefined),-9.6,15.6*,-12.7,4.2
CNc1c(NS(=O)(=O)c2ccc(Br)cc2)c(=O)oc2ccccc12,2.9,3.2,2.3,3.0
O=C(O)c1nn(CCOc2ccccc2F)c(=O)c2ccccc12,-2.9,2.5,53.7*,2.9
SMILES,ATG4B inh,PP1 inh,Cardio protect,PP5 primary
Nc1c(C(=O)c2ccccc2)sc2c1c(=O)[nH]c(=O)n2-c1ccccc1,-12.0,1.2,6.3,-2.4
Cn1cc(C(=O)c2ccc(Cl)cc2Cl)cc1C(=O)N/N=C(\N)COc1ccc(Cl)cc1,-10.9,15.8*,96.2*,2.7
O=[N+]([O-])c1ccccc1S(=O)(=O)NCCSCc1ccco1,-4.8,17.3*,2.6,3.9
CC1(C(=O)Nc2cnc3ccccc3c2)CCN1CCOc1ccccc1 (centres undefined),.,.,7.6,.
O=C(CSc1nc(C(F)(F)F)cc(=O)[nH]1)NCc1ccc2c(c1)OCO2,1.6,-3.4,8.6,-0.3
C/C(=N\NC(=O)c1ccccc1O)C1CC1,-1.8,-2.1,13.1,1.2
CN1C(=O)CSc2ccc(NC(=O)N3CCN(c4ccccn4)CC3)cc21,12.6,0.2,57.3*,0.6
c1ccc(-c2oc3ncnc(NCCN4CCOCC4)c3c2-c2ccccc2)cc1,-34.9,3.1,52.6*,4.0
O=C(COC(=O)c1ccc([N+](=O)[O-])o1)Nc1cccc(S(=O)(=O)N2CCCCC2)c1,-5.2,-3.0,53.4*,2.2
Cc1ccnc(NC(c2cccnc2)c2ccc3cccnc3c2O)c1 (centres undefined),-1.6,11.7,30.5,4.5
CCOC(=O)CSc1nnc(CNc2ccc(Cl)cc2)n1-c1ccccc1,-0.8,-1.2,-3.4,1.3
Cc1cc(C)nc(SCc2ccc(C(=O)N/N=C/c3ccccn3)cc2)n1,-5.0,4.3,69.0*,1.4
CC(=O)Nc1ccc(S(=O)(=O)N(C)c2ccc(OCC(=O)Nc3ccccc3C(C)=O)cc2)cc1,-18.5,.,20.2,.
CCN(CC)Cc1c(C(=O)N/N=C/c2ccc(OCc3ccccc3C)cc2)nnn1-c1nonc1N,2.9,16.4*,-6.0,3.6
O=C(Nc1ccc(Cl)cc1)[C@@H]1[C@@H]2C(=O)N(c3cccc(F)c3)C(=O)[C@@H]2[C@H]2C=CC=NN21,-7.5,0.6,1.8,-1.9
Cc1cccc(NC(=O)c2cc(-c3ccco3)nc3ccccc23)n1,-1.9,0.2,60.7*,1.7
CCCNC(=O)c1ccc(N2CCC3(CC2)CC(c2ccccc2)=NO3)c(NC(=O)c2cccc(OC)c2)c1,16.8,11.6,34.8,3.1
COc1cc(OC)cc(-c2cc3nc(C)c(CCC(=O)Nc4nc(C)cs4)c(C)n3n2)c1,-2.2,-1.8,63.7*,2.4
CCOC(=O)c1csc(N/N=C2\CCCc3ccccc32)n1,15.8,2.8,-8.5,2.8
COC(=O)c1[nH]c2c(c1C)C(=O)CC(c1cc(OC)ccc1OC)C2 (centres undefined),2.6,-1.8,56.6*,2.4
CC(C)(O)CN(C(=O)c1ccc([N+](=O)[O-])cc1)C1CCCC1,2.8,.,9.9,.
O=C(NCc1n[nH]c(=O)c2ccccc12)C1CC(=O)N(c2ccc(Cl)cc2)C1 (centres undefined),-2.8,-3.0,59.3*,-0.2
Cc1cccc(NC(c2ccc(C)s2)c2ccc3ccc(C)nc3c2O)n1 (centres undefined),6.3,6.0,90.7*,0.6
COc1ccc(Cc2nc3ccc(C(=O)NCC(C)(C)OC)cc3o2)cc1,-7.8,-2.9,5.8,3.5
O=C(Nc1ccc(N2CCOCC2)cc1)Nc1ccc2nc(-c3ccco3)c(-c3ccco3)nc2c1,2.3,5.5,63.2*,4.3
SMILES,ATG4B inh,PP1 inh,Cardio protect,PP5 primary
O=C(Nc1cc(S(=O)(=O)N2CCCCC2)ccc1O)c1ccccc1NS(=O)(=O)c1ccc(F)c(F)c1,-10.1,16.1*,-7.9,-5.6
O=c1[nH]cc(N=Cc2cc(Cl)cc(Cl)c2O)c(=O)[nH]1,31.8,-1.8,49.4*,-0.9
CC(OC(=O)Cn1[nH]c(=O)c2ccccc2c1=O)C(=O)Nc1cccc(Cl)c1 (centres undefined),-2.5,0.2,59.1*,0.1
Cc1ccc(N2CCC(N3CCN(C)C(CCO)C3)CC2)cc1 (centres undefined),0.2,-2.8,3.8,-0.5
CCC(c1nnnn1Cc1ccco1)N(Cc1cc2cc(C)cc(C)c2[nH]c1=O)CC1CCCO1 (centres undefined),-8.2,0.9,61.5*,0.8
O=C(O)c1cn(-c2ccc(F)cc2)c2cc(Cl)c(F)cc2c1=O,1.8,1.6,0.0,0.4
COc1ccc(-c2nn(CCC(=O)O)cc2CCC(=O)O)cc1,6.5,1.5,6.0,2.4
